The structures appear in SMILES notation.

For the experiment, the system named is gramicidin D channels in DC22:1PC lipid vesicles (bilayer-modifying potency). As to the kind of experiment: initial Tl+ fluorescence quench rate relative to no-drug control (NormRate, gramicidin monomer-dimer shift) (ratio (fold of control)); higher = stronger bilayer-modifying effect (equilibrium shifted toward conducting dimers), active = 1.5 or more. The following applies: 10 µM; lipid concentration 50 µM; temperature: 25 °C. Here is the method: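 Stopped-flow fluorescence quench assay: ANTS-loaded DC22:1PC large unilamellar vesicles doped with gramicidin D (1:2000), 50 µM lipid, equilibrated 10 min with 10 µM drug (0.1% DMSO), mixed with Tl+ quench buffer at 25°C. Initial quench rate (Tl+ influx) was fitted with a modified stretched exponential and normalised to the no-drug control rate (NormRate); duplicates from two independent LUV preparations (triplicates for 7 drugs).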
For `COc1ccc(Cl)cc1NC(=O)CN(C)C(=O)c1cnn(-c2ccccc2)n1`, the “initial Tl+ fluorescence quench rate” value is 3.28 (active).
In the case of `N#CCN(CCCCN1CCN(c2ccc(F)cc2)CC1)C(=O)OCc1ccccc1`, the “initial Tl+ fluorescence quench rate” value was 1.5 (inactive).
Regarding `COc1ccc2nccc(NC(=O)C3CCN(CCc4ccc(Cl)cc4)CC3)c2n1`, the “initial Tl+ fluorescence quench rate” value was 1.09 (inactive).
For `COC(=O)c1ccc(F)cc1NS(=O)(=O)c1cccc(-c2cnn(Cc3ccccc3)c2)c1`, the “initial Tl+ fluorescence quench rate” value is 1.25 (inactive).
For `CNC(=O)c1nn(C)c2c1C(C)(C)Cc1cnc(Nc3ccc(N4CCN(C)CC4)cc3)nc1-2`, the “initial Tl+ fluorescence quench rate” value is 1.04 (inactive).
For the compound `CCS(=O)(=O)N(Cc1ccco1)Cc1cc2ccc(C)cc2nc1O`, the “initial Tl+ fluorescence quench rate” value was 1.26 (inactive).
In the case of `CC(C)n1nc(-c2cc3c(Cl)cccc3[nH]2)c2c(N)ncnc21`, the “initial Tl+ fluorescence quench rate” value is 3.74 (active).
For `CN1CCN(S(=O)(=O)c2ccc(-c3ccc4c(Nc5ncc(Cl)cn5)ccnc4c3)cc2)CC1`, the “initial Tl+ fluorescence quench rate” value is 2.76 (active).
As for `c1ccc(-c2[nH]c3ccccc3c2[C@H](c2ccccn2)N2CCCC2)cc1`, the “initial Tl+ fluorescence quench rate” value is 1.06 (inactive).
For the compound `CCOC(=O)c1cc(-c2csc(Nc3c(C)cc(C)cc3C)n2)on1`, the “initial Tl+ fluorescence quench rate” value was 1.15 (inactive).
The same measure for `O=C(COc1cccc(F)c1)Nc1nc(-c2ccccn2)cs1`: 1.16 (inactive); for `COc1ccc(Oc2ccc([C@@H](C)N(C)c3ncc4c(N)nc(N)nc4n3)cc2)cc1`: 3.36 (active).
As for `C[C@]1(O)C[C@@H](c2nc(-c3ccc4ccc(-c5ccccc5)nc4c3)c3c(N)nccn32)C1`, the “initial Tl+ fluorescence quench rate” value was 1.59 (active).
In the case of `NC(=O)c1cc(Br)ccc1OCCOc1ccccc1`, the “initial Tl+ fluorescence quench rate” value is 1.21 (inactive).
The result for `COc1ccc(-c2cc(NC(=O)c3ccc(F)cc3Cl)ccc2OC)cc1` reads 2.04 (active); that for `CN1CCN(CCCOc2ncc(Nc3ncc(-c4ccc(C(F)(F)F)c(F)c4)nc3C(N)=O)cn2)CC1`, 3.11 (active); that for `O=C1COCc2ccc(Br)cc2N1Cc1ccc(C(F)(F)F)cc1`, 1.55 (active).
The same measure for `Cc1nc2ccccn2c1C(=O)NCc1ccc(Cl)cc1`: 1.17 (inactive).
`COc1ccc(-c2onc(C(F)(F)F)c2-c2ccc(Cl)cc2)c(O)c1`: the “initial Tl+ fluorescence quench rate” value is 1.38 (inactive).
As to `CO[C@H]1/C=C/O[C@@]2(C)Oc3c(C)c(O)c4c(O)c(/c(=C/NN5CCN(C)CC5)c(O)c4c3C2=O)=N\C(=O)/C(C)=C\C=C/[C@H](C)[C@H](O)[C@@H](C)[C@@H](O)[C@@H](C)[C@H](OC(C)=O)[C@@H]1C`, the “initial Tl+ fluorescence quench rate” value is 1.34 (inactive).
In the case of `CC(C)(CN)c1nc(-c2ccc(Cl)c(O)c2)c(-c2ccnc(N)n2)[nH]1`, the “initial Tl+ fluorescence quench rate” value was 1.15 (inactive).
For `COc1cc(NC(=O)Cc2nn(C)c(=O)c3ccccc23)ccc1Cl`, the “initial Tl+ fluorescence quench rate” value is 1.11 (inactive).
Turning to `Cc1cc(Cl)ccc1NC(=O)CCc1ccc(S(=O)(=O)NCC(C)C)cc1`, the “initial Tl+ fluorescence quench rate” value was 1.42 (inactive).
Regarding `NCC(=O)N1CCn2c(nc(-c3ccccc3)c2Nc2ccc3c(c2)OCO3)C1`, the “initial Tl+ fluorescence quench rate” value was 1.36 (inactive).
The same measure for `O=C(C1CCN(c2cc(-n3cccc3)ncn2)CC1)N1CCc2ccccc2C1`: 1.45 (inactive); for `Cc1ccc2[nH]c3c(NCCN(C)C)ncnc3c2c1`: 1.05 (inactive); for `O=C(CN1CCOCC1)Nc1ccc2ncnc(Nc3ccc(OCc4cccc(F)c4)c(Cl)c3)c2c1`: 6.71 (active).
With `CC(=O)Oc1ccccc1C(=O)Nc1ncc([N+](=O)[O-])s1`, the “initial Tl+ fluorescence quench rate” value is 1.05 (inactive).
For `CCOc1ccccc1C(=O)Nc1cccc(-c2nc3ncccn3c2C)c1`, the “initial Tl+ fluorescence quench rate” value was 1.48 (inactive).
The result for `O=C(Nc1ccc2c(c1)B(O)OC2)c1ccccc1C(F)(F)F` reads 1.06 (inactive); that for `COc1ccc(C2=NCCN2)cc1-c1cn(-c2cccc(C3=NCCN3)c2)nn1`, 1.2 (inactive); that for `O=C1Nc2ccc(Br)cc2[C@]12NCCc1c2[nH]c2ccccc12`, 3.74 (active).
Regarding `COc1ccc(C2=NN(C3CCCCCC3)C(=O)C2(C)C)cc1OCCCCOc1ccc(-c2nn[nH]n2)cc1`, the “initial Tl+ fluorescence quench rate” value was 9.05 (active).
As to `Cc1[nH]c2ccccc2c1[C@@H](c1cccs1)N1CCN(C)CC1`, the “initial Tl+ fluorescence quench rate” value is 1.44 (inactive).
Turning to `C[C@@H](Oc1ccccc1)C(=O)Nc1nc(-c2ccccn2)cs1`, the “initial Tl+ fluorescence quench rate” value was 1.29 (inactive).
For `FC(F)(F)c1cccc(-c2nc3c(NCc4ccncc4)nccc3[nH]2)c1`, the “initial Tl+ fluorescence quench rate” value is 1.76 (active).
Take `CC(C)(C)[C@H]1CC[C@H](CC2=C(O)C(=O)c3ccccc3C2=O)CC1`: the “initial Tl+ fluorescence quench rate” value was 1.31 (inactive).

(Values after the supplement of paper PMC9948646.)
